HT1080NT lethal: kills 2HG-producing HT-1080-NT fibrosarcoma cells; hit rate 1.6% among 360,000; Potency, µM (highest dose often 46.1 µM), inactives show at the highest dose activity, negative = less viability, actives largely listed as cytotoxic; HT-1080-NT fibrosarcoma viability, CellTiter-Glo ATP luminescence, 48 h;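 further: NT is the 2HG producing partner of a matched IDH1 knockdown line; potency means the concentration at half of the fitted maximal effect; 0% = DMSO-treated cells and -100% = media-only wells without cells; nearly all actives have a fitted effect of over 55% in size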
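Toxicity toward the 2HG-producing NT line was scored as %Activity, normalised to DMSO and no-cell wells, from CellTiter-Glo luminescence after 48 hours' treatment.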
TDP1 cell CPT: growth inhibition of DT40 Tdp1-/-;hTDP1 cells with camptothecin (screen for TDP1 inhibitors) | chicken DT40 Tdp1-/-;hTDP1 cells + 20 nM CPT, ATP luminescence, 48 h | hit rate 12% among 420,000 | Potency, µM (series often up to 46.2 µM), for inactives: at the top dose activity change, negative = growth inhibition, hits mostly inhibitors | AID 686979; further: potency means the concentration at half of the fitted maximal effect; nearly all actives have a fitted effect of over 55% in size
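Chicken DT40 Tdp1-/- cells stably complemented with human TDP1 were seeded at 400 cells/well in medium containing 20 nM camptothecin, exposed to pin-transferred compounds, and grown at 37 °C for at least 48 hr. Viability was read as ATP luminescence.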
DT40 TDP1 no CPT: qHTS for Inhibitors of human tyrosyl-DNA phosphodiesterase 1 (TDP1): qHTS in cells in absence of CPT; DT40 Tdp1-/- hTDP1 cells, no CPT, ATP luminescence, 48 h; Potency, µM (top dose mostly 46.2 µM), for inactives: at the top dose activity change, negative = growth inhibition, usual class: inhibitors; hit rate 15% among 420,000; AID 686978, 2013; further: potency means the concentration at half of the fitted maximal effect; nearly all actives have a fitted effect of over 55% in size
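Growth of hTDP1-complemented DT40 Tdp1-knockout cells is measured by ATP luminescence after at least 48 hr compound exposure at 37 °C, with DMSO substituting for the 20 nM CPT used in the parallel screen.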
ALOX12 inh: blocks human arachidonate 12S-lipoxygenase. AID 1671190. Potency, µM (doses to about 108 µM), without a hit: top-dose activity change, negative = inhibition, usual class: inhibitors. hit rate 1.1% among 580,000. purified 12hLO, xylenol orange hydroperoxide absorbance. P18054; further: potency means the concentration at half of the fitted maximal effect
Target sequence (P18054 whole entry, looked up): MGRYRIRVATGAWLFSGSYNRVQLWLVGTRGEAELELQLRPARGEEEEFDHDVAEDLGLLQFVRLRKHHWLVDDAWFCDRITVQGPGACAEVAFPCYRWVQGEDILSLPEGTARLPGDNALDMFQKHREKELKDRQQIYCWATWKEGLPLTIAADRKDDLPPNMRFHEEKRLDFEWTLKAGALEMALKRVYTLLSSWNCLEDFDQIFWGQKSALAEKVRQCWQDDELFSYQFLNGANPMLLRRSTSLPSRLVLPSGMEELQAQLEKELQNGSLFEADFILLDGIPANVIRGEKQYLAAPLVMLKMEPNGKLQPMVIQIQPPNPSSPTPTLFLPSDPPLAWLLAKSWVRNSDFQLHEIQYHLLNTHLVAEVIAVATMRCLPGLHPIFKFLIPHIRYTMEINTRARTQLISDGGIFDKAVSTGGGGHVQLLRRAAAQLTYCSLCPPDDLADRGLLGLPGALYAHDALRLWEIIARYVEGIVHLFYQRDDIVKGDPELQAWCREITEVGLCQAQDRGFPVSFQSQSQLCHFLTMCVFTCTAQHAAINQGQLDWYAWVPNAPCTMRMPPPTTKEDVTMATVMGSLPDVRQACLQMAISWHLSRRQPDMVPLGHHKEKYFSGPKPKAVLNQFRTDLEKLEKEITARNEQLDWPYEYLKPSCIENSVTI
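Hydroperoxide product was detected by ferrous iron/xylenol orange as the 573 to 405 nm absorbance ratio. Arachidonic acid at 40 uM (final) was turned over for 30 min at room temperature by 150 nM human 12hLO, pH 7.0 Hepes buffer, after 15 min compound preincubation.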
HT1080 IDH1KD tx: HT-1080 IDH1 knockdown cell toxicity (counter line). HT-1080 IDH1 knockdown viability, ATP luminescence, 48 h. Potency, µM (series often up to 46.1 µM), without a hit: at the top dose activity, negative = toxicity, actives largely listed as cytotoxic. hit rate 2% among 360,000;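 further: potency means the concentration at half of the fitted maximal effect; 0% = DMSO wells and -100% = cell-free medium wells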
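Cytotoxicity counter-line: IDH1KD HT-1080, 48 h, CellTiter-Glo. Curves classed by r2, magnitude and activity.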
IL-1B inflam inh: blocks inflammasome-driven IL-1 beta release. THP-1 LPS/ATP IL-1B secretion, AlphaLISA, 16 h; hits give low values. activity change, % at 57.5 µM. hit rate 4.7% among 360,000. AID 743279; in the data active means activity change below about -50%; inconclusive means mostly about -30% to -49%
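THP-1 cells pretreated 1 hr with compounds (up to 57.5 uM final), then stimulated with LPS (250 ng/mL final) plus ATP (1.25 mM final); secreted IL-1B measured by AlphaLISA after 16 hr, decreased signal indicating inhibition.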
* hit, by the source's call; ? = inconclusive; · = not tested or not shown; [ ] = remark or other dose. Shown is part of a subset that was picked to be rich in hits. Unless noted, the call rests on the fitted dose curve; in most records, active means well fitted curve in the direction sought with a large enough effect; inconclusive means small, poorly fitted or top-dose-only effect, or another doubt; inactive means no such curve, though single readings can be large; an effect the other way counts as inactive or inconclusive. Unless noted, on the % scale 0 is the no-effect control and ±100 the full control effect.

SMILES	HT1080NT lethal	TDP1 cell CPT	DT40 TDP1 no CPT	ALOX12 inh	HT1080 IDH1KD tx	IL-1B inflam inh
COCC(C)N(C)C(=O)c1cc2ccccc2c(OC)n1 (configuration not stated)	·	·	·	-3%	·	·
COc1ccccc1NC(=S)N/N=C/c1cccc(C)c1	0%	?	?	?	3%	10
O=C(NCCNC(=O)c1ccccn1)c1ccc(-c2ccccc2)cc1	-17%	-8%	21µM*	19%	-9%	-1
COc1ccc2c(c1)CCc1c(C(=O)Nc3ccn(Cc4ccc(C)cc4)n3)noc1-2	-29%[9.24 µM]	-29%	?	-16%	-8%	-9
C#CCN(C)C(=O)C[C@@H]1CCNC[C@@H]1Cc1cc(COc2ccccc2)on1	·	·	·	9%[176 µM]	·	·
Nc1cc(=O)[nH]c(SCc2ccc(Cl)cc2Cl)n1	-12%	8.2µM*	7.3µM*	0%	-6%	67
COc1ccc2cc3cc(C(=O)NCC4COc5ccccc5O4)oc3nc2c1 (configuration not stated)	?	?	16µM*	-21%	?	-10
COCCn1c(SCc2nc(N)nc(Nc3ccccc3C)n2)nc2ccccc2c1=O	-18%	?	?	-18%	4%	-9
COc1ccc(OC)c(CNC(=O)CCC(=O)N2Cc3ccccc3Oc3ncccc32)c1	3%	-13%	0%	-6%	14%	4
CN(Cc1c(F)cccc1Cl)C(=O)c1ccc2ccccc2n1	1%	?	?	22%	-1%	14
O=C(NC1CCCCC1)C(c1ccnc2ccccc12)n1c(=O)c(-c2ccccc2)nc2ccccc21 (configuration not stated)	13µM*	10µM*	13µM*	-22%	12µM*	55
CC(C)(C)C1CCc2c(sc(NC(=O)c3ccc(Cl)cc3)c2C(=O)NCc2ccco2)C1 (configuration not stated)	·	-5%	-16%	-22%	·	·
COc1ccc(-c2csc3ncnc(N4CCN(Cc5ccccc5)CC4)c23)cc1	1%	?	?	?	0%	-3
COc1cc(OC)c(NC(=O)Cn2c(=O)oc3cc(S(=O)(=O)N4CCCC4)ccc32)cc1Cl	·	?	18µM*	?	·	·
COc1cccc(C(=O)N2CCC(N(C(C)=O)C3CCOCC3)CC2)c1	·	·	·	58%	·	·
Cc1nn(C)c(C)c1S(=O)(=O)N1CCCC(C(=O)N2CCN(c3ccccc3)CC2)C1 (configuration not stated)	-1%	16µM*	23µM*	-2%	2%	16
CCN(CC)c1ccc(/C=C/c2ccc3ccc(OC)cc3[n+]2CC)cc1	?	0.065µM*	0.18µM*	?	?	-83*
CC(=O)NC12CC3CC(C1)CC(C(=O)Nc1nc4ccc(F)cc4s1)(C3)C2	-18%	?	26µM*	-5%	?	?
CC(=O)N1CCc2cc(S(=O)(=O)C(C)CC(=O)Nc3ccc(OC(F)(F)F)cc3)ccc21 (configuration not stated)	-8%	21µM*	?	9%	-18%	20
CCCCCC(=O)NNC1CC(=O)N(c2ccccc2)C1=O (configuration not stated)	6%	0%	-6%	221%	11%	14
COc1ccc(SCC(=O)c2ccc(O)cc2O)cc1	·	·	·	40µM*	·	·
CCOC(=O)c1[nH]cnc1C(=O)Nc1ccccc1	23%	5%	-1%	7%	15%	0
Cn1c(-c2ccc3c(c2)OCO3)cnc1NCc1cccc(O)c1	-29%	-19%	?	11µM*	?	-20
COc1ccc(C(=O)NC2CCCc3ccccc32)c(OC)c1OC (configuration not stated)	?	18µM*	21µM*	-8%	?	13
